{
  "source": "PubChem BioAssay (NCI)",
  "note": "The panel holds about 83,000 compounds, 20% with a hit somewhere; the sample as a whole holds those more often.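 Percent growth is the endpoint: 0 to 100 indicates growth inhibition (40 means 60% inhibition), 0 means no net growth, and negative values indicate cell death.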 Values without a mark were called inactive. Calls of active or inactive are those of the source.",
  "data": [
    {"system": "HOP-62 NSCLC", "assay": "NCI-60 one-dose screen, 48 h (100 = growth as untreated, 0 = no growth, -100 = all killed)", "details": "10 µM unless noted", "experimental": "Growth inhibition of the HOP-62 human Non-Small Cell Lung tumor cell line is measured as a screen for anti-cancer activity. Cells are grown in 96 well plates and exposed to the test compound for 48 hours. Compounds are tested at a single concentration, which is 10^-5 M for most compounds. The reported endpoint is percent growth (GI% or GIPRCNT), where numbers from 0 - 100% represent growth inhibition, and numbers from -100% - 0 represent cell death. For example, a value of 40 represents 60% growth inhibition. A value of 0 means no net growth occurred over the course of the experiment. A value of -40 indicates 40% of cells at the beginning of the experiment died by the end of the experiment. A value of -100 means all cells are dead at the end of the experiment.\nNCI-60 Human Tumor Cell Lines Screen was performed using the standard one-dose NCI protocol, which is described in more detail at https://dtp.cancer.gov/discovery_development/nci-60/default.htm.\nCompounds with GIPRCNT values below 10 were considered active. Activity score was based on GIPRCNT using the following formula: […]\nScore is 0 for GIPRCNT values of 100 or above, 50 for GIPRCNT values of 0, and 100 for GIPRCNT values of -100.", "values": [
      {"compound": "COc1cnc2c(c1)C(=O)c1c-2n(CCCN2CCC(O)CC2)c(=O)c2cc(F)ccc12", "growth": "-20.8% (active)"},
      {"compound": "C/C(=C\\CCc1ccoc1)CC/C=C(\\C)CCCC1COC(=O)C1", "note": "(stereo not given)", "growth": "96.9%"},
      {"compound": "NS(=O)(=O)c1ccc(-n2nc(-c3ccc(Br)cc3)ccc2=O)cc1", "growth": "20% [100 µM]"},
      {"compound": "C[C@]12CC[C@H](O)CC1=CC[C@@H]1[C@@H]2CC[C@]2(C)C(c3cccnc3)=CC[C@@H]12", "growth": "81.1%"},
      {"compound": "CCC(=O)Nc1cc2c(cc1Cl)-c1ccccc1C2", "growth": "97.6%"},
      {"compound": "COc1cc(-c2nnc(-c3nc(-c4cc(OC)c(OC)c(OC)c4)n4ccccc34)o2)ccc1N", "growth": "89%"},
      {"compound": "COc1cc(C2CC(c3ccc(C)cc3)=NN2C=O)ccc1OCCN(C)C", "note": "(stereo not given)", "growth": "87.9%"},
      {"compound": "N#Cc1ccccc1C#Cc1ccccc1C#Cc1ccc(OCCCCCCOc2ccc(C#Cc3ccccc3C#Cc3ccccc3C#N)cc2)cc1", "growth": "103%"},
      {"compound": "CCOC(=O)c1cc2oc(/C=C/c3cc(=O)c4cc(Cl)ccc4o3)cc2[nH]1", "growth": "99.6%"},
      {"compound": "N#Cc1c(-c2ccccc2)cc(-c2ccccc2)n(CCCCC(=O)O)c1=O", "growth": "90.9%"},
      {"compound": "COc1cc(/C=C/C(=O)CC(=O)/C=C/c2ccc(OC(=O)C3C4CC5CC(C4)CC3C5)c(OC)c2)ccc1OC(=O)C1C2CC3CC(C2)CC1C3", "note": "(stereo not given)", "growth": "99.1%"},
      {"compound": "Cn1ccnc1C(=O)/C=C/c1ccc(C(=O)Nc2nc3ccccc3[nH]2)cc1", "growth": "34.1%"},
      {"compound": "O=C(O)C1CCN(S(=O)(=O)c2ccc(-c3ccccc3)cc2)CC1", "growth": "112%"},
      {"compound": "N#Cc1ncc(-c2ccc(C(F)(F)F)cc2)c(NC2CCCCCC2)n1", "growth": "43.9%"},
      {"compound": "Cc1cc2c(cc1C)[n+](Cc1ccc3ccccc3c1)cn2Cc1ccc2ccccc2c1", "growth": "-73% (active)"},
      {"compound": "O=C1Nc2ccc(Cl)cc2/C1=C/c1cccs1", "growth": "80.8%"},
      {"compound": "O=C(CC(C(=O)c1ccccc1)N1CCN(Cc2ccccc2)CC1)c1ccccc1", "note": "(stereo not given)", "growth": "104%"},
      {"compound": "CCN1CCN(c2nc(NNC(=O)Cc3ccccc3)nc(N3CCN(C(c4ccccc4)c4ccccc4)CC3)n2)CC1", "growth": "74.5%"},
      {"compound": "COc1cc(OC)c2c(c1Cl)O[C@]1(C2=O)C(OCc2ccccc2)=CC(=O)C[C@H]1C", "growth": "5.17% (active)"},
      {"compound": "Nc1nc(NC2CC2)c2ncn(C3C=CC(CO)C3)c2n1", "note": "(stereo not given)", "growth": "104%"},
      {"compound": "COc1ccc(C(=O)COc2ccc(/C=C3\\Oc4ccc5ccccc5c4C3=O)cc2)cc1", "growth": "104%"},
      {"compound": "Cc1cc(C)nc(NS(=O)(=O)c2ccc(Nc3nc4nc(SCc5ccccc5)nc(-c5ccc(O)cc5)c4c(=O)[nH]3)cc2)n1", "growth": "93.4%"},
      {"compound": "N[C@H](CS)C(=O)O", "growth": "101%"},
      {"compound": "COC(=O)Nc1ccc2ccc3c(NC(=O)OC)ccc4ccc1c2c43", "note": "(tested in a mixture with another compound)", "growth": "48.5%"},
      {"compound": "Nc1nc(Nc2ccccc2SSc2ccccc2Nc2nc(N)nc(C(Cl)(Cl)Cl)n2)nc(C(Cl)(Cl)Cl)n1", "growth": "-34% (active)"},
      {"compound": "Cc1ccc(-c2c3c(N)nc(-c4ccncc4)nc3nc3c2c(C)nn3-c2ccccc2)cc1", "growth": "15.5%"},
      {"compound": "CCOC(=O)c1sc(NC(=O)COc2ccc(/C=C3\\CCc4cc(OC)ccc4C3=O)cc2)nc1C", "growth": "103%"},
      {"compound": "Clc1ccc2[nH]cc(-c3cncn3CCc3ccccc3)c2c1", "growth": "50.8%"},
      {"compound": "CCCCCCCCCCCCC1CCCC(C)C1", "note": "(stereo not given)", "growth": "90.5%"},
      {"compound": "N#CSCC1CC(O)(c2ccccc2)C(c2ccccc2)C(c2ccc(Cl)cc2)O1", "note": "(stereo not given)", "growth": "5.71% (active)"},
      {"compound": "CCOC(=O)Nc1ccc2c3c(cccc13)-c1ccccc1-2", "growth": "45.1%"},
      {"compound": "O=c1ncc(-c2ccc(C(F)(F)F)cc2)c(NC2CCCCCC2)[nH]1", "growth": "64%"},
      {"compound": "O=C(NC1CCCCC1)c1ccc(Nc2ncnc3c2cnn3-c2ccccc2)cc1", "growth": "-66.5% (active)"},
      {"compound": "CCCCc1ccc(C(N)=O)nc1", "growth": "99.3%"},
      {"compound": "Cc1[nH]cnc1/C=C1\\SC(N2CCCCC2)=NC1=O", "growth": "105%"},
      {"compound": "COc1ccc(-c2nc3sc4c(c3c(=O)[nH]2)CCCCCC4)cc1", "growth": "36.2%"},
      {"compound": "CC1CN(CC(O)c2ccc(Br)cc2)CCO1", "note": "(stereo not given)", "growth": "108%"},
      {"compound": "COc1cccc(/C=N/Nc2nc3ccccc3s2)c1OC", "growth": "68.8%"},
      {"compound": "COc1cccc(-c2nc(-c3ccc(N)cc3)co2)c1", "growth": "108%"},
      {"compound": "c1ccc(-c2nc(Nc3nccnn3)c3ccccc3n2)cc1", "growth": "99.8%"}
    ]}
  ]
}
